Growth data for nine molecules are collected here from PubChem BioAssay (NCI).

About 83,000 compounds went through this panel and 20% of them were active in at least one assay; those are over-represented in the sample as a whole.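 The endpoint reported here, percent growth, reads 100 for growth as untreated, 0 for no net growth and -100 for all cells dead.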 Values without a mark were called inactive. Active and inactive are the calls of the source. How the source made its calls: active means growth percent below 10; inactive means the rest.

Some test systems named below: SK-MEL-2 melanoma; EKVX NSCLC; SN12C renal; UO-31 renal; TK-10 renal; ACHN renal; CAKI-1 renal; CCRF-CEM leukemia; MOLT-4 leukemia; SR leukemia; RPMI-8226 leukemia; OVCAR-8 ovarian; OVCAR-4 ovarian; SK-OV-3 ovarian; IGROV1 ovarian; OVCAR-3 ovarian; OVCAR-5 ovarian; HS 578T breast; NCI/ADR-RES ovarian.
Holding throughout (assay): NCI-60 one-dose screen, 48 h (100 = growth as untreated, 0 = no growth, -100 = all killed)
What all share (conditions): 10 µM unless noted

As for `Cc1c2c(cn1Cc1ccccc1)CCc1cn(C)nc1-2`, the growth with SK-MEL-2 melanoma was 114%; in the assay with EKVX NSCLC, 73.2%; with SN12C renal, 87%; with UO-31 renal, 68.6%; in the assay on TK-10 renal it was 107%; in the assay with ACHN renal it was 80.3%. In addition, the growth in the assay with CAKI-1 renal is 58.8%; with CCRF-CEM leukemia, 74.4%; in the assay on MOLT-4 leukemia, 69.7%; in the assay on SR leukemia, 53.2%; with RPMI-8226 leukemia, 40.9%; in the assay with OVCAR-8 ovarian it was 86.5%. Further, the growth in the assay on OVCAR-4 ovarian was 55.4%; in the assay on SK-OV-3 ovarian it was 108%; in the assay with IGROV1 ovarian it was 102%; with OVCAR-3 ovarian, 107%.

For the molecule `COc1cc(/C=C/C(=O)c2cccc(-n3cc(-c4ccc(Cl)cc4)[nH]c3=O)c2)cc(OC)c1OC`, the growth is 34.1% in the assay with SK-MEL-2 melanoma; 64.7% in the assay with EKVX NSCLC; 56.3% in the assay with SN12C renal; 52.2% in the assay with UO-31 renal; 91.7% in the assay on TK-10 renal; 67.5% with ACHN renal. Moreover, the growth in the assay on CAKI-1 renal was 65.6%; in the assay with CCRF-CEM leukemia, 4.15% (active); with MOLT-4 leukemia, 26.8%; in the assay with SR leukemia, -15.8% (active); in the assay with RPMI-8226 leukemia it was -27.1% (active); with OVCAR-8 ovarian it was 29.3%. In addition, the growth in the assay on OVCAR-4 ovarian was 76.9%; in the assay with SK-OV-3 ovarian, 84.8%; in the assay with IGROV1 ovarian, 13.1%; in the assay with OVCAR-3 ovarian, 15.8%.

As for `O=C(c1ccccc1)c1ccc(N2C(=O)C3C4c5ccccc5C(/C=C/C(=O)c5ccccn5)(c5ccccc54)C3C2=O)cc1` (configuration not stated), the growth with SK-MEL-2 melanoma was 74.7%; in the assay on EKVX NSCLC, 27.9%; in the assay with SN12C renal, 11.3%; with UO-31 renal, -37.4% (active); in the assay with TK-10 renal it was 20.1%; in the assay on ACHN renal it was -25.4% (active). Also, the growth was 49.3% in the assay with CAKI-1 renal; 11.1% in the assay with CCRF-CEM leukemia; 16% with MOLT-4 leukemia; 13.7% in the assay on SR leukemia; 3.95% (active) in the assay on RPMI-8226 leukemia; 26.4% in the assay on OVCAR-8 ovarian. Besides, the growth is 29.9% in the assay on OVCAR-5 ovarian; 32.4% in the assay on OVCAR-4 ovarian; -19.8% (active) in the assay with IGROV1 ovarian; -54.1% (active) in the assay on OVCAR-3 ovarian; 9.77% (active) with HS 578T breast; 20.5% with NCI/ADR-RES ovarian.

For `O=C1Nc2ccccc2/C1=N/N=C/c1ccsc1`, the growth was 107% in the assay with SK-MEL-2 melanoma; 90.9% with EKVX NSCLC; 95.3% in the assay on SN12C renal; 74.8% with UO-31 renal; 137% in the assay on TK-10 renal; 102% in the assay with ACHN renal. In addition, the growth was 92% in the assay with CAKI-1 renal; 101% with CCRF-CEM leukemia; 103% with MOLT-4 leukemia; 88.6% in the assay with SR leukemia; 102% in the assay on OVCAR-8 ovarian; 115% in the assay with OVCAR-5 ovarian. The growth in the assay on OVCAR-4 ovarian is 90.4%; in the assay on IGROV1 ovarian, 101%; in the assay on OVCAR-3 ovarian, 103%; with HS 578T breast it was 94.4%; in the assay on NCI/ADR-RES ovarian, 110%.

With `O=C1Nc2ccc(Cl)cc2/C1=N/N=C/c1c[nH]c2ccccc12`, the growth was 66.3% in the assay with SK-MEL-2 melanoma; 22.6% with EKVX NSCLC; 80.5% in the assay with SN12C renal; 40.9% with UO-31 renal; 75.8% in the assay with TK-10 renal; 49.8% in the assay on ACHN renal. Besides, the growth is 28.9% with CAKI-1 renal; 85.7% with CCRF-CEM leukemia; 92.1% in the assay on MOLT-4 leukemia; 75.2% in the assay with SR leukemia; 76% in the assay on OVCAR-8 ovarian; 89.8% in the assay on OVCAR-5 ovarian. Also, the growth in the assay on OVCAR-4 ovarian is 67.8%; in the assay with IGROV1 ovarian, 42.7%; in the assay with OVCAR-3 ovarian, 76.5%; in the assay on HS 578T breast, 22%; with NCI/ADR-RES ovarian, 98.1%.

For `CNCCNc1nc2ccccc2c2c(=O)c3cc(F)ccc3oc12`, the growth with SK-MEL-2 melanoma was 100%; in the assay on EKVX NSCLC, 71.9%; with SN12C renal, 46.9%; in the assay on UO-31 renal, 37.7%; with TK-10 renal it was 80.2%; in the assay on ACHN renal it was 24%. In addition, the growth in the assay on CAKI-1 renal was 45%; in the assay with CCRF-CEM leukemia, 52.4%; in the assay with MOLT-4 leukemia, 10.7%; in the assay with SR leukemia it was 22.7%; in the assay on RPMI-8226 leukemia, 47.8%; in the assay with OVCAR-8 ovarian, 47%. Further, the growth with OVCAR-5 ovarian was 80.4%; in the assay on OVCAR-4 ovarian, 54.8%; in the assay on IGROV1 ovarian, 49.6%; in the assay on OVCAR-3 ovarian it was 69.3%; with NCI/ADR-RES ovarian it was 47.8%.

In the case of `N=C(N)c1ccc(-c2ccc(-c3ccc(Cl)cn3)s2)cc1`, the growth was 99.8% in the assay with SK-MEL-2 melanoma; 65.8% with EKVX NSCLC; 10.2% in the assay on SN12C renal; 57.6% in the assay with UO-31 renal; 91.9% in the assay with TK-10 renal; 12% with ACHN renal. In addition, the growth in the assay with CAKI-1 renal is 63.2%; in the assay on CCRF-CEM leukemia, 3.3% (active); in the assay on MOLT-4 leukemia, 4.73% (active); in the assay with SR leukemia, 6.63% (active); in the assay with OVCAR-8 ovarian, 38%; in the assay with OVCAR-5 ovarian, 52.2%. Besides, the growth with OVCAR-4 ovarian is 40%; in the assay with IGROV1 ovarian, 14.4%; in the assay with OVCAR-3 ovarian, 4.7% (active); in the assay with HS 578T breast it was 63.2%; with NCI/ADR-RES ovarian, 62.4%.

For `N#Cc1c(NC(=O)c2ccccc2I)sc2c1CCCC2`, the growth was 26.4% in the assay on SK-MEL-2 melanoma; 48.5% with EKVX NSCLC; 53.5% in the assay with SN12C renal; 58.1% in the assay with UO-31 renal; 106% with TK-10 renal; 50.9% with ACHN renal. Moreover, the growth in the assay on CAKI-1 renal is 45%; in the assay on CCRF-CEM leukemia, 23.7%; with MOLT-4 leukemia it was 34.9%; in the assay on SR leukemia it was 38.6%; in the assay with RPMI-8226 leukemia, 46.4%; in the assay with OVCAR-8 ovarian, 51.4%. For the same molecule, the growth with OVCAR-5 ovarian was 70.8%; in the assay with IGROV1 ovarian, 50.6%; in the assay with OVCAR-3 ovarian, 15.7%; in the assay on HS 578T breast, 32.1%; with NCI/ADR-RES ovarian it was 13.2%.

Turning to `Cc1ccc(/C=C(\C#N)n2nnc3cc(Cl)c(Cl)cc32)cc1`, the growth with SK-MEL-2 melanoma was 26%; in the assay on EKVX NSCLC, 36.5%; in the assay with SN12C renal, 19.5%; in the assay on UO-31 renal, 0.755% (active); in the assay with TK-10 renal, 44.6%; in the assay with ACHN renal it was 25.7%. For the same molecule, the growth with CAKI-1 renal is 22.2%; in the assay on CCRF-CEM leukemia, 9.85% (active); in the assay on MOLT-4 leukemia, 9.51% (active); in the assay with SR leukemia it was 17.3%; in the assay with OVCAR-8 ovarian, 14.8%; in the assay on OVCAR-5 ovarian, 13.3%. Moreover, the growth with OVCAR-4 ovarian is 29.3%; with IGROV1 ovarian it was 12.2%; in the assay on OVCAR-3 ovarian, -35.2% (active); in the assay on HS 578T breast, 11.7%; in the assay on NCI/ADR-RES ovarian it was -25.5% (active).
